In the supplement of paper PMC8728848:
About 410 targets per protein were measured; listed, in parts, are those with the strongest signals and a random draw of the rest.

How the values were obtained:
Assay in all cases: glycan array binding signal (z-score within array); higher = stronger binding
Settings in all cases: glycan notation: IUPAC condensed, linker removed
[1] = target: Fuc(a1-2)Gal(b1-3)GalNAc(a1-3)[Fuc(a1-2)]Gal(b1-4)GlcNAc
How it was run: (§1)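 The binding signal is a Z-score computed within each array and averaged over linkers. Arrays of the same protein sequence at different concentrations or buffers were also averaged together. Data originate from 3228 arrays in the Consortium for Functional Glycomics database, kept only where the protein sequence was available.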

[2] = target: Fuc(a1-2)Gal(b1-3)GlcNAc
How it was run: as §1

[3] = target: Fuc(a1-2)Gal(b1-3)GlcNAc(b1-2)Man(a1-3)[Fuc(a1-2)Gal(b1-3)GlcNAc(b1-2)Man(a1-6)]Man(b1-4)GlcNAc(b1-4)GlcNAc
How it was run: as §1

[4] = target: Fuc(a1-2)Gal(b1-3)GlcNAc(b1-3)[Gal(b1-4)GlcNAc(b1-6)]Gal(b1-4)Glc
How it was run: as §1

[5] = target: Fuc(a1-2)Gal(b1-3)GlcNAc6S
How it was run: as §1

[6] = target: Fuc(a1-2)Gal(b1-4)GlcNAc(b1-2)Man(a1-3)[Fuc(a1-2)Gal(b1-4)GlcNAc(b1-2)Man(a1-6)]Man(b1-4)GlcNAc(b1-4)GlcNAc
How it was run: as §1

[7] = target: Fuc(a1-2)[Gal(a1-3)]Gal(b1-3)GlcNAc(b1-3)GalNAc
How it was run: as §1

[8] = target: Fuc(a1-2)[Gal(a1-3)]Gal(b1-4)GlcNAc(b1-2)Man(a1-3)[Fuc(a1-2)[Gal(a1-3)]Gal(b1-4)GlcNAc(b1-2)Man(a1-6)]Man(b1-4)GlcNAc(b1-4)GlcNAc
How it was run: as §1

[9] = target: Fuc(a1-2)[GalNAc(a1-3)]Gal(b1-4)GlcNAc(b1-6)GalNAc
How it was run: as §1

[10] = target: Fuc(a1-3)[Gal(b1-4)]GlcNAc
How it was run: as §1

[11] = target: Gal(a1-3)Gal(b1-4)GlcNAc(b1-2)Man
How it was run: as §1

[12] = target: Gal(a1-4)Gal(b1-3)GlcNAc(b1-2)Man(a1-3)[Gal(a1-4)Gal(b1-3)GlcNAc(b1-2)Man(a1-6)]Man(b1-4)GlcNAc(b1-4)GlcNAc
How it was run: as §1

[13] = target: Gal(a1-4)GlcNAc
How it was run: as §1

[14] = target: Gal(b1-3)Gal(b1-4)GlcNAc
How it was run: as §1

[15] = target: Gal(b1-3)GlcNAc(b1-3)Gal(b1-4)GlcNAc(b1-2)[Gal(b1-3)GlcNAc(b1-3)Gal(b1-4)GlcNAc(b1-6)]Man(a1-6)[Gal(b1-3)GlcNAc(b1-3)Gal(b1-4)GlcNAc(b1-2)Man(a1-3)]Man(b1-4)GlcNAc(b1-4)[Fuc(a1-6)]GlcNAc
How it was run: as §1

[16] = target: Gal(b1-3)[Fuc(a1-4)]GlcNAc(b1-2)Man(a1-3)[Gal(b1-3)[Fuc(a1-4)]GlcNAc(b1-2)Man(a1-6)]Man(b1-4)GlcNAc(b1-4)[Fuc(a1-6)]GlcNAc
How it was run: as §1

[17] = target: Gal(b1-4)Glc
How it was run: as §1

[18] = target: Gal(b1-4)GlcNAc(b1-3)Gal(b1-3)GalNAc
How it was run: as §1

[19] = target: Gal(b1-4)GlcNAc(b1-3)Gal(b1-3)GlcNAc
How it was run: as §1

[20] = target: Gal(b1-4)GlcNAc(b1-3)Gal(b1-4)GlcNAc(b1-3)Gal(b1-4)GlcNAc(b1-2)Man(a1-3)[Gal(b1-4)GlcNAc(b1-3)Gal(b1-4)GlcNAc(b1-3)Gal(b1-4)GlcNAc(b1-2)Man(a1-6)]Man(b1-4)GlcNAc(b1-4)[Fuc(a1-6)]GlcNAc
How it was run: as §1

[21] = target: Gal(b1-4)GlcNAc(b1-3)Gal(b1-4)GlcNAc(b1-3)Gal(b1-4)GlcNAc(b1-2)[Gal(b1-4)GlcNAc(b1-3)Gal(b1-4)GlcNAc(b1-3)Gal(b1-4)GlcNAc(b1-6)]Man(a1-6)[Gal(b1-4)GlcNAc(b1-3)Gal(b1-4)GlcNAc(b1-3)Gal(b1-4)GlcNAc(b1-2)Man(a1-3)]Man(b1-4)GlcNAc(b1-4)[Fuc(a1-6)]GlcNAc
How it was run: as §1

[22] = target: Gal(b1-4)GlcNAc(b1-3)Gal(b1-4)GlcNAc(b1-3)Gal(b1-4)GlcNAc(b1-3)Gal(b1-4)GlcNAc(b1-3)Gal(b1-4)GlcNAc(b1-2)[Gal(b1-4)GlcNAc(b1-3)Gal(b1-4)GlcNAc(b1-3)Gal(b1-4)GlcNAc(b1-3)Gal(b1-4)GlcNAc(b1-3)Gal(b1-4)GlcNAc(b1-6)]Man(a1-6)[Gal(b1-4)GlcNAc(b1-3)Gal(b1-4)GlcNAc(b1-3)Gal(b1-4)GlcNAc(b1-3)Gal(b1-4)GlcNAc(b1-3)Gal(b1-4)GlcNAc(b1-2)Man(a1-3)]Man(b1-4)GlcNAc(b1-4)[Fuc(a1-6)]GlcNAc
How it was run: as §1

[23] = target: Gal4S(b1-4)GlcNAc
How it was run: as §1

[24] = target: Gal6P(b1-4)GlcNAc
How it was run: as §1

[25] = target: Gal6S(b1-3)GlcNAc6S
How it was run: as §1

[26] = target: GalNAc(b1-6)GalNAc
How it was run: as §1

[27] = target: GalNAc6S(b1-4)GlcNAc
How it was run: as §1

B1: Nc3LysM-2 (protein)
chain: AHVLQARQSVSCDFATAANTGDTCASFAAAWGITEAAFAKLNPGVSCPGNLIAGSEYCVIGTVSTGAPTTTKAATTSTTPPTTTTTTKATTLSTSTTSVSPTGPSPQMPSITSTCNKFYQVQSGDGCWSIEQAQGVSASDFMAWNKAVDAQCDNLWLGYYVCVGVKGGSSPPPTTTTKPASSSAPTPQMPNTVSNCKKFHKVVSGDGCWAIEQAAGISASDFAKWNPYVDAACDNLWLGYYVCIGV
- glycan array binding signal (z-score) [1]: -0.746
- glycan array binding signal (z-score) [2]: 0.966
- glycan array binding signal (z-score) [3]: -0.335
- glycan array binding signal (z-score) [4]: 0.735
- glycan array binding signal (z-score) [5]: -1.29
- glycan array binding signal (z-score) [6]: 2.21
- glycan array binding signal (z-score) [7]: -0.745
- glycan array binding signal (z-score) [8]: 2.78
- glycan array binding signal (z-score) [9]: -1.2
- glycan array binding signal (z-score) [10]: -0.073
- glycan array binding signal (z-score) [11]: -0.456
- glycan array binding signal (z-score) [12]: -0.185
- glycan array binding signal (z-score) [13]: 0.991
- glycan array binding signal (z-score) [14]: -0.043
- glycan array binding signal (z-score) [15]: 2.73
- glycan array binding signal (z-score) [16]: 0.856
- glycan array binding signal (z-score) [17]: -0.252
- glycan array binding signal (z-score) [18]: -1.18
- glycan array binding signal (z-score) [19]: 0.13
- glycan array binding signal (z-score) [20]: 2.69
- glycan array binding signal (z-score) [21]: 5.8
- glycan array binding signal (z-score) [22]: 2.29
- glycan array binding signal (z-score) [23]: -1.15
- glycan array binding signal (z-score) [24]: -0.044
- glycan array binding signal (z-score) [25]: -1.34
- glycan array binding signal (z-score) [26]: 0.877
- glycan array binding signal (z-score) [27]: 0.893
